In PubChem BioAssay (NCI):
Compounds without any hit were thinned out: in the full panel of roughly 83,000, 20% have a hit.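 Negative percent growth values reflect cell death: -40 means 40% of the cells present at the start died, and -100 means all died.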 Values without a mark were called inactive. Calls of active or inactive are those of the source. How the source made its calls: active means growth percent below 10; inactive means the rest.

Test system: MDA-MB-468 breast
Assay: NCI-60 one-dose screen, 48 h (100 = growth as untreated, 0 = no growth, -100 = all killed)
Conditions: 10 µM unless noted

Row | SMILES | growth
1 | C=C1C(=O)O[C@H]2[C@H]1CC/C(COC(=O)C(C)c1ccc(CC(C)C)cc1)=C\CC[C@@]1(C)O[C@@H]21 (stereo not given in full) | 6.36% (active)
2 | COc1cc(CSc2nc3ccc(Cl)cc3c(=O)n2Cc2ccccc2)cc(OC)c1OC | -13.1% (active)
3 | O=C(/C=C1\C=CN(CCCCCCF)c2ccccc21)n1ccc2ccccc21 | 84.9%
4 | O=C1/C=C/[C@@H](O)[C@@H]2C[C@@H](O)C[C@H]2/C=C/CCC[C@H](CO)O1 | -20.1% (active)
5 | Cc1ccc(Nc2cccc3ccccc23)cc1 | -11.7% (active)
6 | CC1=C[C@H]2c3c(c(O)c(O)c4oc5c(C)cccc5c(=O)c34)[C@H](c3cc(O)c(O)c4oc5c(C)cccc5c(=O)c34)[C@H]2C(C)(C)C1 | 21.6%
7 | CCOc1ccc2c(c1)CN(Cc1ccc(Cl)cc1)CO2 | 57.2%
8 | CS(=O)(=O)c1nnc(-c2ccccc2)s1 | -8.46% (active)
9 | Nc1cc(-c2c[nH]c3ccc(F)cc23)nc2cc(-c3c[nH]c4ccc(F)cc34)nn12 | 115%
10 | COc1cc2cc(COc3nccc(-c4ccc(Cl)cc4)n3)c(=O)[nH]c2cc1OC | 80.1%
11 | O=C(NCCNc1nccc(-c2c(-c3cccc(F)c3)nc3sccn23)n1)c1ccc(Cl)cc1 | 67.8%
12 | O=c1c2ccccc2c(=O)c2c1sc1c(=O)c3ccc(O)cc3c(=O)c12 | -43.6% (active)
13 | O=C(C(=O)N1CCOCC1)c1ccc(O[C@H]2O[C@H](CO)[C@@H](O)[C@H](O)[C@@H]2O)cc1 | 97.5%
14 | COc1ccc2cc(Cn3cc[n+](Cc4ccc5ccccc5c4)c3)ccc2c1 | -22.9% (active)
15 | COc1cc(-c2nn(C(=O)NS(=O)(=O)c3ccccc3)cc2-c2ccncc2)ccc1Cl | 68%
16 | CN1CCN(c2nc(-c3csc(-c4cccs4)n3)cc3ccccc23)CC1 | 20.3%
17 | CCCCc1ccc(C(N)=O)nc1 | 85%
18 | Cc1ccc(-c2nn(C)c(=O)c3noc(-c4ccc(C)cc4)c23)cc1 | 19.8%
19 | Cc1cc(Nc2c3ccccc3nc3ccccc23)ccc1NS(C)(=O)=O | 23.6%
20 | CCN(CC)Cc1cc(Nc2nc(NC3CCC(N(C)C)CC3)c3ccccc3n2)ccc1OC (stereo not given) | -15.1% (active)

Row | SMILES | growth
21 | Cc1cn(C(C=O)OC(C=O)CO)c(=O)[nH]c1=O (stereo not given) | 113%
22 | O=C(Nc1nc2c(C(F)(F)F)cccc2s1)c1cc(Cl)ccc1O | -10.5% (active)
23 | O=C(NS(=O)(=O)c1ccccc1)n1cc(-c2ccncc2)c(-c2ccc(Cl)c(O)c2)n1 | 96.5%
24 | CC1(C)CC2=C3C=C[C@@H]4[C@@]5(C)CC[C@H](O)C(C)(C)[C@@H]5CC[C@@]4(C)[C@]3(C)CC[C@@]2(C(=O)O)CC1=O | 81.4%
25 | Cc1ccc2nc(-c3ccc(C(=O)N/N=C/c4ccc([N+](=O)[O-])cc4)cc3)[nH]c2c1 | 113%
26 | CC(=O)N1C(=S)NC(=O)C1Cn1c(-c2ccccc2)nc2ccccc21 (stereo not given) | 96.8%
27 | CCN(C(=O)Nc1ccccc1Cl)c1ccccc1 | 97.4%
28 | COc1cc(-c2cc(C(=O)N3CCN(C(=O)c4ccccc4NCc4cccs4)CC3)nc3cc(-c4ccccc4)nn23)cc(OC)c1OC | 64.6%
29 | COc1cc2ncnc(Nc3ccc(Oc4ccnc(C)c4)c(C)c3)c2cc1NC(=O)CC1CCSS1 (stereo not given) | -67% (active)
30 | CC1COc2c(N3CCN(C)CC3)c(F)cc3c(=O)c(C(=O)N/N=C/c4cc[nH]c4)cn1c23 (stereo not given) | -9.35% (active)
31 | S=c1[nH]nc(-c2cc3ccc2CCc2ccc(cc2)CC3)n1C1CC1 | 106%
32 | CCCCN1C(=O)/C(=c2\sc3n(c2=O)C2C(NN=3)N(CC)C(=O)N2CC)c2cc(Cl)ccc21 (stereo not given) | 56.2%
33 | N#Cc1c(-c2ccc(Br)cc2)nc2c(N=Nc3ccc(S(N)(=O)=O)cc3)c(N)nn2c1N | 23.6%
34 | CCOc1nc(-c2ccccc2)cc2c(O)c(C(=O)NC(C)C)[nH]c(=O)c12 | 101%
35 | CC1=NC2=CC=CC3=NC(C(Cl)(Cl)Cl)=NC(=N1)N23 | 90.2%
36 | CCOC(=O)C1=NN(c2ccccc2)C(=O)/C1=C\N1C(=O)/C(=C/c2cccc(O)c2)SC1=S | 106%
37 | Cn1cc(C(=O)c2nc(-c3c[nH]c4ccc(F)cc34)no2)c2cc(F)ccc21 | 107%
38 | COc1ccc(Nc2nc(SCC(C)C)nc(-c3ccc(F)cc3)c2C#N)cc1 | 32.6%
39 | O=C(COc1ccc(/C=C2\Cc3ccccc3C2=O)cc1)c1ccc(Cl)cc1 | 111%
40 | O=[N+]([O-])c1cc(CCl)ccc1OCCBr | 92.4%
